# Unmarked numbers belong to inactive results.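 How the source made its calls: active = MAPPIT score above the 99th percentile of random reference set scores in the same batch; inactive = at or below it.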
# B1: Sry-alpha (protein)
# chain: MEQLLAQLHTCSELIAEGYSSTGNIGWLNEFCATFLDFASDLKARLPEVAPSGANLDVETIFLCLTQVVTCITHLERTISMEAPHMTRQHFLDRLDWCLRRLLVSLTQLEGNVTPVKNLEDHSFVELMDLALDHLDDYMEKLAQQRNNSLHILEESFTEDTYQLASIVNHIVRHALAFANVAIHSDKKALTALCETLLAECATFHEEAGEPNSGHRKLEALSLERALYALESFLNEALLHLLFVSLIDLENASVEKLKDALQRDPAGAQELISAFDTNMDRIQQIGVLAIAFSQDIKTKTIVRSCLASLESLDACIVPALQLPESTSSAHHAEVLQEHFNQELLIFRNVIHEIIDSCSLINNYLDMLGERIHVQDKSHLKLIVQRGGVVVDHFRLPVNYSGLSEDGKRVHKDLILILRECQAVVNLDVPVDPKRIVKRLKILYSVLAKLRDLICRDNLEPDSSVASEAQVPSSATRTFVRSSRSFGKRHRSFVKQTGNCSVFGPQDSLAESGHSESDLISFQITEILRLD
# B2: mRpS24 (protein)
# chain: MNFLKKLLPQVATEVQQLSRSGFHTSSVCCRVQSGRYRITTKRNRPLTYEMANPPHFIGHRKSWNSWNTSTMKDALRPSQTAIEDVFIRKFVTGTWHALVCSEVIIKRQHNTIRIAALIRQAITPRKMYFLIGYTEELLSYWMQCPVTLELQTVGDKKDVVFKYI
# B3: Edg78E (protein)
# chain: MYKYLFCLALIGCACADNINKDAQIRSFQNDATDAEGNYQYAYETSNGIQIQEAGNANGARGAVAYVSPEGEHISLTYTADEEGYHPVGDHLPTPPPVPAYVLRALEYIRTHPPAPAQKEQQ
# B4: mRpL52 (protein)
# chain: MLKITKICLASSATSTAQRSIALTAPRAIDQKWRAAKGLPENPNAFGPLTNLPDYTYLDGRPTPLGANQKRRLIKQQEIATRIVELSGELEFAKQRHERLKANAESEKQRLIRSKLKPKGHFLLKK
# B5: osk (protein)
# chain: MAAVTSEFPSKPISYTSTNTSAKTYYLKSVKKRVTTCFQQLRDKLQSSGSFRKSSSSCLNQIFVRSDFSACGERFRKIFKSARKTELPELWKVPLVAHELTSRQSSQQLQVVARLFSSTQISTKEITYNSNSNTSENNMTIIESNYISVREEYPDIDSEVRAILLSHAQNGITISSIKSEYRKLTGNPFPLHDNVTDFLLTIPNVTAECSESGKRIFNLKASLKNGHLLDMVLNQKERTSDYSSGAPSLENIPRAPPRYWKNPFKRRALSQLNTSPRTVPKITDEKTKDIATRPVSLHQMANEAAESNWCYQDNWKHLNNFYQQASVNAPKMPVPINIYSPDAPEEPINLAPPGHQPSCRTQSQKTEPTENRHLGIFVHPFNGMNIMKRRHEMTPTPTILTSGTYNDSLLTINSDYDAYLLDFPLMGDDFMLYLARMELKCRFRRHERVLQSGLCVSGLTINGARNRLKRVQLPEGTQIIVNIGSVDIMRGKPLVQIEHDFRLLIKEMHNMRLVPILTNLAPLGNYCHDKVLCDKIYRFNKFIRSECCHLKVIDIHSCLINERGVVRFDCFQASPRQVTGSKEPYLFWNKIGRQRVLQVIETSLEY
# B6: Lcp2 (protein)
# chain: MFKFVMILAVVGVATALAPVSRSDDVHADVLSRSDDVRADGFDSSLHTSNGIEQAASGDAHGNIHGNFGWISPEGEHVEVKYVANENGYQPSGAWIPTPPPIPEAIARAVAWLESHPPAPEHPRHH
# B7: Arr1 (protein)
# chain: MVVNFKVFKKCSPNNMITLYMNRRDFVDSVTQVEPIDGIIVLDDEYVRQNRKIFVQLVCNFRYGREDDEMIGLRFQKELTLVSQQVCPPQKQDIQLTKMQERLLKKLGSNAYPFVMQMPPSSPASVVLQQKASDESQPCGVQYFVKIFTGDSDCDRSHRRSTINLGIRKVQYAPTKQGIQPCTVVRKDFLLSPGELELEVTLDKQLYHHGEKISVNICVRNNSNKVVKKIKAMVQQGVDVVLFQNGQFRNTIAFMETSEGCPLNPGSSLQKVMYLVPTLVANCDRAGIAVEGDIKRKDTALASTTLIASQDARDAFGIIVSYAVKVKLFLGALGGELCAELPFILMHPKPSRKAQLEAEGSIEA
# B8: su(sable) (protein)
# chain: MSVALADEPLIDLEEDLEDGEIDDDEEDEQQSSKIQVQKKTFVGDDDVQFVGVEAKNQNDDEDVVYVGPSTDAVCLQNSNSTKSKKPRPLEDDHASSIELAIANALKKKGIEPPMPRMRSSNQDTSDQSLEGSGEGLATANPLLQSTRSSRRRKRKKEREREQKKDKEQQNRSRRDENDVSVVPGGVEDMDEYEMMNVRGGSPPPGGAAPPLSSCGQRFSGADWDMDDGSAATGAAGLGAGGGGGYNSHSSYDSYSDEETNGPGLMNQRRRTRRDNEKEHQRGVNNRKRRDRDRLEGGLAGSGSKRNRRDSGEGGGGGQEKMGGSNRVEPRKLELCKFYLMDCCAKRDKCSYMHKEFPCKYYYLGMDCYAGDDCLFYHGEPLSEQLRNVLLKHMETAPKEILGDFKRISRDIAIVQMTRRHEQLCDQLNRENTWNSIGCGLMGKRQDHQMQQQQQQLQHQQLQQQQEQQQTQQQAAADGGGCIPSLLDMVINPPLSENKRKSRWTEKMGAKAAAGAAGSSERDSTSPDAKPLPPHLDLANLSHVLSAENMAKLNKLGITNLEQMLQVPFGQLTEAGLTLVEIGEIQRKAEDAKPQTQAELESSTPPSKRETEANNSNSKSNGLIMVDYTQYLKDAHVSFSGNDPLDDDRDDDEQLIIDDGNDSTAEEDQQPKKAKAPPAATHESSTEEAPLPSVFDLPSFMNNMLGQGSSARQLLPASATSPNQENAHLPGGDQSTHKSAPIGGGTSTNVLGRILFGDKQSDPEARAAFYRDIIRNPFKAHSGDGDVDSSNENSNSNSHSLTPTPTPEPGSQSPKPEDHDQDMPELPVIAPALPPTTPSLYVRRSMYDFDPVKEQEHGRQELLTEEKEQYQRDTDMRLPFEPMKHYMPATEIDAAIFSHTPIRWQLHEVTIEESSYAQIRASALHKEQRELRDPRMRRILGLPETPDNSGPLGSVPIMGPSSFSVDNIARCATTIASPDLETAVRDSTPSSPPPSVVNLPSMSVPPPSMRVPPPNIQVEKPTVRTDPRRDPRRAVLQAPTKGASTANTTAPNASGGSKQISEIRSLLQVSNWYNNLGTNNKIMVNQQLALVFTELKKFHQLPNDAPKIFDVSFIVNNTTLQQIFAKLFIFVDDNGEVVQIPEEPNGNGAALGGGGDSGGGVGGGGGGGGVVLPNLSQPPPNLSQMLRLPPPNIRMLRMSGMMMQMGNVGPPFNQPPPRGGLMGMPPNGNGLNQGVGNLGGLGQLGINQGGGPVPNGNPFNPFGGNNGGGAGVMNNMNSMGNMGMGFNNFNNNGGRGGHFPGGGSGGNGNGNNRNQRGGNHRNRNI
# B9: Eh (protein)
# chain: MNCKPLILCTFVAVAMCLVHFGNALPAISHYTHKRFDSMGGIDFVQVCLNNCVQCKTMLGDYFQGQTCALSCLKFKGKAIPDCEDIASIAPFLNALE
# B10: PolE2 (protein)
# chain: MDVDLLPLRKRITNTFKLCGFLIRSENSSYLAEQLLPFDAAERDKWLTVITENLQSQKLLTPHVERAALEKAINELNRVGLDEGETVFALIDAFTVPRFRYNQRIKKFELDTQPRQLLTAPRMKSDYMQQRYAMLLQKTLRHDLFAPAVIQDGVGAEAQAKKFKLQFAENLLATSAMKEAVVLGLLTQLKEGKFYVEDPTGCVQLDLTGARFHAGFFCEGCFVLAEGNYNNGVLKVDGLGFPPAEPANSSRAFFGTANTWGGESAKLLKYSAGLQELERTNTETTIVFLSDVRLDLPVVMEKLRQLFVGYDSCPPQAIVLMGPFTASTRNHHELRHHLDALGGLAAGCEQLKKQTDLILVPSSEDPTAPNILPRAPIPECLAAGLLKAWPRTQLATNPCRLQYCTQQIVVCRLDLMAKFCRNTLHFPEDTSQIEQHFARTIVCQGHLVPIHPIAMPVHWDYDPALWLYPLPDLIVMGDSCQSFSSSQHGCTVLNTGSFVKSKFAFKVYIPATRTIEDSEIPDELE
# B11: Sod3 (protein)
# chain: MMQYLVVSLALCATICSAAQTRNMPIQAIAYLIGPVQSDNTQVKGNVTFTQNDCGQNVHVRVQLEGLKEGKHGFHIHEKGDLTNGCISMGAHYNPDKVDHGGPDHEVRHVGDLGNLEANSTGIIDVTYTDQVITLTGKLGIIGRGVVVHELEDDLGLGNHTDSKKTGNAGGRIACGVIGIK
# B12: Cdlc2 (protein)
# chain: MSDRKAVIKNADMSEEMQQDAVDCATQALEKYNIEKDIAAFIKKEFDKKYNPTWHCIVGRNFGSYVTHETRHFIYFYLGQVAILLFKSG
# B13: Adf1 (protein)
# chain: MHTLTAAIEMDKLDANLEQQFDLNLIEAVKLNPVIYDRSHYNYKHFVRKAQTWKQIAETLGVPEQKCTKRWKSLRDKFAREMKLCQESRWRYFKQMQFLVDSIRQYRESLLGKCANGSQSANQVADPSQQQQAQQQTVVDIFAQPFNGSATTSAQALTHPHEITVTSDAQLATAVGKDQKPYFYEPPLKRERSEEEHSDNMLNTIKIFQNNVSQAVSAEDQSFGMVVTDMLNTLGVRQKAEAKVHIIKYLTDMQLLAQHNKY
# B14: TfIIFbeta (protein)
# chain: MSKEDKEKTQIIDKDLDLSNAGRGVWLVKVPKYIAQKWEKAPTNMDVGKLRINKTPGQKAQVSLSLTPAVLALDPEEKIPTEHILDVSQVTKQTLGVFSHMAPSDGKENSTTSAAQPDNEKLYMEGRIVQKLECRPIADNCYMKLKLESIRKASEPQRRVQPIDKIVQNFKPVKDHAHNIEYRERKKAEGKKARDDKNAVMDMLFHAFEKHQYYNIKDLVKITNQPISYLKEILKDVCDYNMKNPHKNMWELKKEYRHYKTEEKKEEEHKSGSSDSE
# Columns and labels:
# Assay in all cases: MAPPIT interaction score (arbitrary units); higher = stronger binary interaction signal, active = hit call of the paper
# [1] = molecular target: CG12253; settings: MAPPIT configuration: N-C; pair source set: screen_3
# [2] = molecular target: Hsp70Aa; settings: MAPPIT configuration: N-N; pair source set: Lit-BS-16
# [3] = molecular target: CG11570; settings: pair source set: RRS
# [4] = molecular target: MFS16; settings: MAPPIT configuration: N-N; pair source set: DPIM
# [5] = molecular target: Tsp; settings: MAPPIT configuration: N-N; pair source set: DPIM
# [6] = molecular target: CG12112; settings: MAPPIT configuration: N-N; pair source set: RRS
# [7] = molecular target: CG12268; settings: MAPPIT configuration: N-N; pair source set: DPIM
# [8] = molecular target: mub; settings: MAPPIT configuration: N-N; pair source set: DPIM
# [9] = molecular target: CG12307; settings: MAPPIT configuration: N-C; pair source set: screen_3
# [10] = molecular target: CG30324; settings: MAPPIT configuration: N-C; pair source set: screen_3
# [11] = molecular target: en; settings: MAPPIT configuration: N-C; pair source set: screen_4
# [12] = molecular target: CG11275; settings: MAPPIT configuration: N-N
# [13] = molecular target: CG12155; settings: MAPPIT configuration: N-N; pair source set: Lit-BS-16
# [14] = molecular target: Ravus; settings: MAPPIT configuration: N-N; pair source set: screen_1
# [15] = molecular target: CG11723; settings: MAPPIT configuration: N-N; pair source set: screen_2
# [16] = molecular target: CG31624; settings: MAPPIT configuration: N-N; pair source set: screen_2
# [17] = molecular target: CG11327; settings: MAPPIT configuration: N-C; pair source set: screen_3
# [18] = molecular target: CG11555; settings: MAPPIT configuration: N-N; pair source set: Curagen_high_conf
# [19] = molecular target: CG5708; settings: MAPPIT configuration: N-C; pair source set: screen_4
# [20] = molecular target: CG11961; settings: MAPPIT configuration: N-N; pair source set: Lit-BS-16
# [21] = molecular target: CG12607; settings: MAPPIT configuration: N-N; pair source set: Lit-BS-16
# [22] = molecular target: noc; settings: MAPPIT configuration: N-N; pair source set: Curagen_high_conf
# [23] = molecular target: CG11983; settings: MAPPIT configuration: N-N; pair source set: screen_1
# [24] = molecular target: CG8159; settings: MAPPIT configuration: N-N; pair source set: Curagen_low_conf
# [25] = molecular target: CG11596; settings: MAPPIT configuration: N-N; pair source set: Finley_Y2H
# 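Further: HEK293T cells with Epo stimulation, STAT-responsive firefly luciferase reporter, fold induction versus unstimulated cells divided by the larger fold induction of two negative controls lacking either bait or prey.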
binder,measurement,setting,value
B1,MAPPIT interaction score,[1],0.332
same,MAPPIT interaction score,[2],3.5 (active)
B2,MAPPIT interaction score,[3]; MAPPIT configuration: N-C,0.0908
same,MAPPIT interaction score,[3]; MAPPIT configuration: N-N,-0.09
same,MAPPIT interaction score,[4],0.186
same,MAPPIT interaction score,[5],0.192
B3,MAPPIT interaction score,[6],2.76 (active)
B4,MAPPIT interaction score,[7],-0.169
same,MAPPIT interaction score,[8],0.103
B5,MAPPIT interaction score,[9],2.35
same,MAPPIT interaction score,[10],0.362
same,MAPPIT interaction score,[11],0.844
B6,MAPPIT interaction score,[12]; pair source set: Curagen_high_conf,0.91
B7,MAPPIT interaction score,[13],0.0379
same,MAPPIT interaction score,[14],0.0915
B8,MAPPIT interaction score,[15],0.327
same,MAPPIT interaction score,[16],1.52
B9,MAPPIT interaction score,[17],1.52
B10,MAPPIT interaction score,[18],0.14
same,MAPPIT interaction score,[19],1.19
B11,MAPPIT interaction score,[20],-0.0996
same,MAPPIT interaction score,[21],0.262
same,MAPPIT interaction score,[22],0.249
B12,MAPPIT interaction score,[23],4.18 (active)
B13,MAPPIT interaction score,[12]; pair source set: screen_1,2.6 (active)
same,MAPPIT interaction score,[24],-0.0528
B14,MAPPIT interaction score,[25],0.174
